According to ChEMBL document CHEMBL3988442, “University of Dundee, Small-Polar-MMV Screening Library” (2021):
For some of these results: Results with a measured potency or affinity are listed apart.

Key:
Design in all cases: scale not given: direction of the effect not stated beside the values
[1] = target: Protein translocase subunit SecA (Escherichia coli (strain K12)) (UniProt P10408); assay: Assay to Identify E. coli SecA ATPase Inhibitors; type: functional; settings: 30 µM
[2] = target: T1, Ubiquitin-activating enzyme e1, putative (Leishmania donovani (strain BPK282A1)) (UniProt E9BSI1); assay: Leishmania donovani Ubiquitin Activating Enzyme (LdE1); type: functional; settings: 30 µM
T1 sequence (whole entry): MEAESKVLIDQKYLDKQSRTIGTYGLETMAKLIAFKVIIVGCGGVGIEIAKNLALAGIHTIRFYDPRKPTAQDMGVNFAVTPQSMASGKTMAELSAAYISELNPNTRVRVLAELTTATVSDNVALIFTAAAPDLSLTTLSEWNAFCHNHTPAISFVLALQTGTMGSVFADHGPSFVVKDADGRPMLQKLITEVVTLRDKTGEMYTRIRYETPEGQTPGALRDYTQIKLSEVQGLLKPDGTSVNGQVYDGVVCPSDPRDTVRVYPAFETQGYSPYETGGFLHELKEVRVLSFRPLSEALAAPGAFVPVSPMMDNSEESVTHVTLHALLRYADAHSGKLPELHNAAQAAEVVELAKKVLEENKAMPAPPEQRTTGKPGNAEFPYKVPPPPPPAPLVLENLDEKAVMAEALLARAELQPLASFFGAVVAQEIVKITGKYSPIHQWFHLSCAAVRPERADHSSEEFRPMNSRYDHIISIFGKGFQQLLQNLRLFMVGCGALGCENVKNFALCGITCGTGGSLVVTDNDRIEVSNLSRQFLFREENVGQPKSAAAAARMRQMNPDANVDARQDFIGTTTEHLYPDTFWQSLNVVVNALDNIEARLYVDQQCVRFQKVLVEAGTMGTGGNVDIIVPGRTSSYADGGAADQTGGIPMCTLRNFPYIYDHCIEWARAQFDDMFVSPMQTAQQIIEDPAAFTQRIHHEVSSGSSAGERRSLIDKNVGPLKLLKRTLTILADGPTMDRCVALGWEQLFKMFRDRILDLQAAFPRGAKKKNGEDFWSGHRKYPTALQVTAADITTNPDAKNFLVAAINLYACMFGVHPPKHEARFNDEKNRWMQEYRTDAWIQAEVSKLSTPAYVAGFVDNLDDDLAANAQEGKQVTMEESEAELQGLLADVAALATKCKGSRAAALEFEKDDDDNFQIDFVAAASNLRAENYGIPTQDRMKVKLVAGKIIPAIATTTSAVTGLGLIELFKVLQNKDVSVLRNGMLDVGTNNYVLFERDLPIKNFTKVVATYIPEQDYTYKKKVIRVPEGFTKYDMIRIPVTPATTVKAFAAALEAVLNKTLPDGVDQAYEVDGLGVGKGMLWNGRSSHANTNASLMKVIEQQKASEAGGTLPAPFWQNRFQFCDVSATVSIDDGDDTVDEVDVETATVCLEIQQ

[3] = target: AMP-activated protein kinase, AMPK (Homo sapiens) (UniProt P54646+O43741+P54619+Q9UGJ0+Q9Y478+Q13131+Q9UGI9); assay: AMP-dependent Kinase enzyme assay. An in vitro enzyme assay that detects ADP turnover that is directly proportional to AMPK activity. This uses naive AMPK that is activated during the assay with MK-8722; type: functional; settings: 30 µM
[4] = target: Sialic acid-binding Ig-like lectin 9 (Homo sapiens) (UniProt Q9Y336); assay: Hs-Siglec9 ALPHAscreen SOP 20170721; settings: 10 µM
Trypanosoma cruzi = assay: Trypanosoma cruzi phosphomannomutase and mannose-1-phosphate guanylyltransferase assay; type: functional; settings: 10 µM
[5] = target: T2, Arginase-2, mitochondrial (Homo sapiens) (UniProt P78540); assay: in vitro enzyme assay to detect the production of urea directly proportional to the activity of Arginase II; type: functional; settings: 33.3 µM; note: in the data most compounds retested in dose-response had high values
T2 sequence (whole entry): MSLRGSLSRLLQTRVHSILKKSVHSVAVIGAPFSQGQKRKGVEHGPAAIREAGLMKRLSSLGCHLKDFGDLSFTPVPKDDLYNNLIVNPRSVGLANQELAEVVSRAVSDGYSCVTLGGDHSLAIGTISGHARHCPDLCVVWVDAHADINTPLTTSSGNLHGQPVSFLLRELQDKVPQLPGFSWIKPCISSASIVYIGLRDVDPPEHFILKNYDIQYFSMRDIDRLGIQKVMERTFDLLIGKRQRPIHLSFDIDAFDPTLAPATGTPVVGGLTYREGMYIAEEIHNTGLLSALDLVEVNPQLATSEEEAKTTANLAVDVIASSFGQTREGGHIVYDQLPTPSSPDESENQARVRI

[6] = target: T3, Proteasome subunit beta (Trypanosoma cruzi) (UniProt O96673); assay: Trypanosoma cruzi proteasome chymotrypsin-like activity (TcProtChymo) assay.; note: in the data most compounds retested in dose-response had high values; type: functional; settings: 9.37 µM
T3 sequence (whole entry): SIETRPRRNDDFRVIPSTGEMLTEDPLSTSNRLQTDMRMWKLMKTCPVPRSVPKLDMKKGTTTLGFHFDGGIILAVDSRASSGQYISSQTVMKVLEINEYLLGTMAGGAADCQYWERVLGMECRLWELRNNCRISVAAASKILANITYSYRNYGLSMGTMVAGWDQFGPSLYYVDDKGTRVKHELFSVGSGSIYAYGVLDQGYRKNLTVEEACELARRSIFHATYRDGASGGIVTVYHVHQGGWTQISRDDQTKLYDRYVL

Homo sapiens = species: Homo sapiens; assay: To identify inhibition of the IFN signalling (Jak-Stat) pathway via expression of an eGFP reporter gene under the control of an IFN-stimulated response element (ISRE) containing MxA promoter.; type: functional; settings: 30 µM
[7] = target: T4, Tyrosyl-tRNA synthetase, putative (Trypanosoma cruzi (strain CL Brener)) (UniProt Q4DSP6); assay: Trypanosoma cruzi tyrosyl tRNA synthetase (TcYRS) _High Tyrosine SOP; type: functional; settings: 30 µM; note: in the data most compounds retested in dose-response had high values
T4 sequence (whole entry): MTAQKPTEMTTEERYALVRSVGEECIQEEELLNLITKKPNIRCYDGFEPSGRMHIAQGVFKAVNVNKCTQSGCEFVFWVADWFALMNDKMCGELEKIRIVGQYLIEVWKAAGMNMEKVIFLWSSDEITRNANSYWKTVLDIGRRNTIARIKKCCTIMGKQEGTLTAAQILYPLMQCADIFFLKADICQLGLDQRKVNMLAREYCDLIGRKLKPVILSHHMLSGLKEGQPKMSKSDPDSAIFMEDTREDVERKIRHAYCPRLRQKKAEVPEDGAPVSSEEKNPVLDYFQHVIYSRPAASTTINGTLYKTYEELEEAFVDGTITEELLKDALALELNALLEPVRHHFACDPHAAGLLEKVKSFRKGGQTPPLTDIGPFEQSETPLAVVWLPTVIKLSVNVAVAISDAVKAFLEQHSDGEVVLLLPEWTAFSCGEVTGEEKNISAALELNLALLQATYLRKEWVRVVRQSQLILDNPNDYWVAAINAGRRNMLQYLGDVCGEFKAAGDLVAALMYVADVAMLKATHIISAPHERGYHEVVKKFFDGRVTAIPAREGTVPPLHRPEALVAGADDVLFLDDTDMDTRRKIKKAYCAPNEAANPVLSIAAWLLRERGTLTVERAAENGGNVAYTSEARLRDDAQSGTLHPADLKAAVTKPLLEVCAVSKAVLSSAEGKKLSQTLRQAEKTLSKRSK

[8] = target: T4, Tyrosyl-tRNA synthetase, putative (Trypanosoma cruzi (strain CL Brener)); assay: Trypanosoma cruzi tyrosyl tRNA synthetase (TcYRS) SOP; type: functional; settings: 30 µM
[9] = target: Chromo domain-containing protein 1 (Saccharomyces cerevisiae (strain ATCC 204508 / S288c) (Baker's yeast)) (UniProt P32657); assay: ScCHD-1 Enzyme Inhibition Assay; type: functional; settings: 30 µM; note: in the data most compounds retested in dose-response had high values
Chromo domain-containing protein 1 (Saccharomyces cerevisiae (strain ATCC 204508 / S288c) (Baker's yeast)), sequence (P32657 whole entry, the tested form may be a part): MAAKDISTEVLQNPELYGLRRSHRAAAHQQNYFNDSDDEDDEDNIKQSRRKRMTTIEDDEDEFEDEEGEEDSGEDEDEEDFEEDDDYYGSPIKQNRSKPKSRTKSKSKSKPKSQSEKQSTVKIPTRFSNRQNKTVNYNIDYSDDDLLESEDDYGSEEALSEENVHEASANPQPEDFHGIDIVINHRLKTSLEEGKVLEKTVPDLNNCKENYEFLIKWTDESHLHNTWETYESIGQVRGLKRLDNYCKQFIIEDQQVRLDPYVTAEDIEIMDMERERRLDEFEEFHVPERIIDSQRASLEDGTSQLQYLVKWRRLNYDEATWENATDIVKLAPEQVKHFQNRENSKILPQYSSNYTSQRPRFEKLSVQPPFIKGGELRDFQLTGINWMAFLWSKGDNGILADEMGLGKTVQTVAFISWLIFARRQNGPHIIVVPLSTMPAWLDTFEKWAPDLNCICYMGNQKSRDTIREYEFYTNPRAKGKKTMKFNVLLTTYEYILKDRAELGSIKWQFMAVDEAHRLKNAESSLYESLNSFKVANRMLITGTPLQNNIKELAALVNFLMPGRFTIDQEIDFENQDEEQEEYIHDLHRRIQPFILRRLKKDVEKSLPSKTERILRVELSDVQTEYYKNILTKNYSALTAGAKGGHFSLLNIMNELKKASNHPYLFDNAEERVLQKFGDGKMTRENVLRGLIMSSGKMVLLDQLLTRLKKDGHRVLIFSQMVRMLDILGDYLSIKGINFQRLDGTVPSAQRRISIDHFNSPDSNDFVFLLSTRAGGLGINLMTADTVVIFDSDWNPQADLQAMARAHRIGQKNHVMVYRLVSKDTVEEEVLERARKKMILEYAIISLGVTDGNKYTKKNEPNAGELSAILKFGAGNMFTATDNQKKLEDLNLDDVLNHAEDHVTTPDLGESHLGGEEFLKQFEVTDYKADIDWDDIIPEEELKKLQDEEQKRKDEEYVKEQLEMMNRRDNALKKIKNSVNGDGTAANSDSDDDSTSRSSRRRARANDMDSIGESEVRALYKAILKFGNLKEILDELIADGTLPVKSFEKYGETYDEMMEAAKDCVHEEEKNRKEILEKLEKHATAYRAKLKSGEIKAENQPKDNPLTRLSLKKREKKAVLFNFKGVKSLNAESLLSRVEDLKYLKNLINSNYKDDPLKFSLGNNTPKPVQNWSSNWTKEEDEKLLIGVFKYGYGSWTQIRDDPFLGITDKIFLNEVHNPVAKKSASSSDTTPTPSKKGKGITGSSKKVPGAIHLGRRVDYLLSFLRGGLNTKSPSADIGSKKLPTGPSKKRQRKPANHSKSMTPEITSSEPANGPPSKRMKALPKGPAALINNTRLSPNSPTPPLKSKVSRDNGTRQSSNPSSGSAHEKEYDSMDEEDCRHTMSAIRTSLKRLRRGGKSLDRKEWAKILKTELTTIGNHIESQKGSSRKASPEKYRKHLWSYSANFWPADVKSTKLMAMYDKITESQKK

Protein translocase subunit SecA (Escherichia coli (strain K12)), sequence (P10408 whole entry): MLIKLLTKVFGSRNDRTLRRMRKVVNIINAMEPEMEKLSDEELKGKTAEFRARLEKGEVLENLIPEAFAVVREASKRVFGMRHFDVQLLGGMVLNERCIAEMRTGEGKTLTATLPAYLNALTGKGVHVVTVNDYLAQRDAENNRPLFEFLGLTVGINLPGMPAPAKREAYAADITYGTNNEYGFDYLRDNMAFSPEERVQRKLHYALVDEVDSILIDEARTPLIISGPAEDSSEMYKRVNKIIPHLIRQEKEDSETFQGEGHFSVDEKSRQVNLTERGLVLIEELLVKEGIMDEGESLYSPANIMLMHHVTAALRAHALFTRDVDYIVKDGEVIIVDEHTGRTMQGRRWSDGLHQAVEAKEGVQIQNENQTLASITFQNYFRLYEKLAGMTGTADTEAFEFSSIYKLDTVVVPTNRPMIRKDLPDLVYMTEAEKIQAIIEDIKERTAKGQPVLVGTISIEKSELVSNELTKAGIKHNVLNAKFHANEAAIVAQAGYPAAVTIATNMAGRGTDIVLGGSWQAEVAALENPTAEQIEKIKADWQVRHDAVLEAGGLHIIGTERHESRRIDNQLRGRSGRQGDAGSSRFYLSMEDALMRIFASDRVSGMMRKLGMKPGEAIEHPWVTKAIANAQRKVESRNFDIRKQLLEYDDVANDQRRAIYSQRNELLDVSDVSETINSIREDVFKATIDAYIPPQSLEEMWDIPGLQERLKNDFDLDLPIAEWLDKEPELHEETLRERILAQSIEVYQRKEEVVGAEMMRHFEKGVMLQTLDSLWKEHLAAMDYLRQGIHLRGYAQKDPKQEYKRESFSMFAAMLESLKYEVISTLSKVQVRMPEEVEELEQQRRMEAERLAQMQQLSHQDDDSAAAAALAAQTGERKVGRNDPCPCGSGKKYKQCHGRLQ
Sialic acid-binding Ig-like lectin 9 (Homo sapiens), sequence (Q9Y336 whole entry): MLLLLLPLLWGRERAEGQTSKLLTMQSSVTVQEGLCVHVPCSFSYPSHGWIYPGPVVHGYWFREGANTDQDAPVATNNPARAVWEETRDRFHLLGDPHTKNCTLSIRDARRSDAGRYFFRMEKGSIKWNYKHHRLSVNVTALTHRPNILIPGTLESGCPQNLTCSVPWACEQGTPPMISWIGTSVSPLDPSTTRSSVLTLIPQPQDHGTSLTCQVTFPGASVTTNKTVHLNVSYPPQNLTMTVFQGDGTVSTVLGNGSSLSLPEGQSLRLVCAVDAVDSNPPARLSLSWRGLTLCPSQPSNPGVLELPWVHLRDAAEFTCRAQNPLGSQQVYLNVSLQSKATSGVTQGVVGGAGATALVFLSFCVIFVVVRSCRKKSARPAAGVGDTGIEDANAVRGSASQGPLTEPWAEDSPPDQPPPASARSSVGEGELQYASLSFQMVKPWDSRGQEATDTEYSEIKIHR

| SMILES | Percent Effect [1] [%] | Percent Effect [2] [%] | Percent Effect [3] [%] | Percent Effect [4] [%] | Percent Effect (Trypanosoma cruzi) [%] | Percent Effect [5] [%] | Percent Effect [6] [%] | Percent Effect (Homo sapiens) [%] | Percent Effect [7] [%] | Percent Effect [8] [%] | Percent Effect [9] [%] |
| --- | --- | --- | --- | --- | --- | --- | --- | --- | --- | --- | --- |
| FC(F)(F)Cn1ccnc1CN1CCOC(Cn2cccn2)C1 (stereo not given) | -5.79 | 6.33 | 6.8 | 1.11 | -2.36 | -1.5 | 1.54 | 13.3 | 1.04 | 15.2 | -6.67 |
| CCCn1ccc2ccc(NC(=O)N(C)CCOC)cc21 | -1.73 | -10.5 | -6.25 | 4.31 | -4.58 | 1.18 | 9.3 | -9.53 | 1.06 | 5.2 | -2.86 |
| COCC1COCCC12CCN(C(=O)CCOc1ccccc1)CC2 (stereo not given) | -3.35 | 2.7 | 0.684 | -3.94 | 8.2 | -2.5 | 6 | -0.428 | 8.91 | 6.1 | 1.14 |
| CCC(=O)NCCc1cc(N2CCN(C(C)=O)CC2)nc(C2CC2)n1 | -1.34 | 6.76 | 12.6 | -2.83 | -6.72 | 3.02 | 10.3 | 16.2 | 2.15 | 11.7 | 1.75 |
| CC(=O)N1CCOCC2(CCN(Cc3ccc(C)s3)CC2)C1 | -3.46 | 10.7 | -5.5 | -0.245 | 6.37 | -51.8 | 2.91 | -1.39 | 4.17 | 5 | -7.22 |
| CC(C)CNC(=O)NC(=O)CNc1ccccc1SCC(C)C#N (stereo not given) | -5.8 | 11 | 6 | 16.8 | 1.37 | 6.82 | 9.41 | 11.3 | 0 | 12.5 | -5.23 |
| Cn1c(CC2CCS(=O)(=O)C2)nnc1SCCOc1ccccc1F (stereo not given) | -0.675 | 2.7 | 2.63 | 12.8 | 2.64 | 30.5 | 2.15 | -9.3 | -2.15 | 6.17 | -9.15 |
| O=C(NCc1ccoc1)NC1CCCN(c2ncccn2)C1 (stereo not given) | -3.31 | 7.89 | 6.88 | 0.569 | 4.97 | -8.28 | 15.8 | 20.9 | 3.19 | 13 | -3.64 |
| CCCc1n[nH]c(C2CN(CCn3cccn3)CCO2)n1 (stereo not given) | -6.25 | -4.17 | -1.07 | -3.33 | 2.04 | 2.21 | 11.9 | -12.6 | 2.1 | 0 | -1.2 |
| Cn1nc(C2CCCN(Cc3cccc(F)c3)C2)c2nccnc21 (stereo not given) | -3.38 | 9.46 | 9.97 | 14.6 | 6.13 | -1.62 | 9.05 | 13.8 | 2.15 | 16.9 | -15.8 |
| Cn1cccc1C(=O)N1CCCC2(CCN(CCN3CCCC3)C2=O)C1 (stereo not given) | -6.99 | 2.6 | 0.774 | 9.32 | -1.48 | -4.14 | 7.65 | 11.9 | -2.15 | -1.24 | 0.981 |
| Cc1ccc(CN2CCCC3(CCN(S(=O)(=O)N(C)C)C3)C2)o1 (stereo not given) | -4.24 | 10.7 | 11.3 | 7.3 | -2.17 | 3.03 | 13.7 | 9.85 | 7.45 | 19.2 | -3.25 |
| Cc1ccc(C)c(C(=O)CN2C(=O)c3ccccc3CS2(=O)=O)c1 | -0.543 | -2.7 | -3.5 | 9.17 | 5.79 | 0 | 18.1 | 12 | -36.5 | -41.5 | 22.1 |
| CS(=O)(=O)N1CCC(Oc2cnccn2)CC1 | -2.51 | 10.4 | -2.43 | 6.29 | 2.46 | 1.94 | 14.1 | 7.55 | 4.23 | 11.5 | -8.42 |
| CSc1ccccc1CN1CCCn2nc(CNC(=O)N(C)C)cc2C1 | -2.86 | 8.22 | -6.48 | 20.7 | 3.13 | 4.09 | 6.92 | 9.78 | 4.3 | 12.5 | 97.4 |
| Cc1ccc(C(=O)N2CCN(S(C)(=O)=O)CC2)cc1N1CCNC1=O | -5.92 | 8 | 3.73 | 15.8 | 2.24 | 5.73 | 15.5 | 16.6 | 6.01 | 11.1 | -6.07 |
| O=C(c1cccn1Cc1cccs1)N1CCN(C(=O)C2CC2)CC1 | -6.16 | 13 | 1.66 | 2.72 | 1.5 | -0.712 | 0.845 | 9.85 | 8.74 | 21.9 | 1.63 |
| Cc1cnc(N2CC3(CCN(C(=O)c4ccoc4)C3)C2)nc1 | -4.42 | 5.2 | 2.7 | 2.78 | -3.64 | -30.3 | 15 | 1.13 | 0 | 1.24 | -4.73 |
| O=C(NCC(O)CN1CCc2ccccc2C1)Nc1cccnc1 (stereo not given) | -4.38 | 13 | 3.15 | 3.21 | 0.294 | 3.58 | 11.2 | 14.5 | 1.91 | -25.9 | -11.5 |
| Cn1cnc2c1C(COCC1CC1)CN(C(=O)Cc1ccsc1)C2 (stereo not given) | -4.47 | 10.4 | -8.29 | 8.48 | 6.02 | -8.39 | 7.14 | 9.25 | 2.12 | 6.41 | 84.8 |
